Data from paper PMC11006913.
Changes are numbered by the printed parent chain.

Each sequence was assayed against HOXB9 (Homo sapiens, UniProt P17482 171-250, T197M) (assay: PBM; 200 nM protein, PBS). Settings: dsDNA, one strand shown.
Chain of HOXB9 (P17482 171-250 T197M): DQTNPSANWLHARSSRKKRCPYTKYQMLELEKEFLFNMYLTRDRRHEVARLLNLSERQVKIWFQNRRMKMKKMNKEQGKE

Sequence | binding signal
GCCGCAGC | 8.46 upbm affinity estimate (log intensity, higher = more binding, comparable within an allelic series)
CACGGGGG | 8.4 upbm affinity estimate (log intensity, higher = more binding, comparable within an allelic series)
GCGCGCCC | 8.46 upbm affinity estimate (log intensity, higher = more binding, comparable within an allelic series)
AGAGGGGC | 8.56 upbm affinity estimate (log intensity, higher = more binding, comparable within an allelic series)
GCCATTAA | 10.1 upbm affinity estimate (log intensity, higher = more binding, comparable within an allelic series)
CCCGGACG | 8.39 upbm affinity estimate (log intensity, higher = more binding, comparable within an allelic series)
CGAGCGAC | 8.47 upbm affinity estimate (log intensity, higher = more binding, comparable within an allelic series)
GACCCAGC | 8.5 upbm affinity estimate (log intensity, higher = more binding, comparable within an allelic series)
CTCCCGAG | 8.41 upbm affinity estimate (log intensity, higher = more binding, comparable within an allelic series)
CCATTAAC | 9.99 upbm affinity estimate (log intensity, higher = more binding, comparable within an allelic series)

What follows are sequences tested against T1, SIX6 (Homo sapiens, UniProt O95475 114-200, L167I) (assay: PBM; 200 nM protein, PBS). Settings: dsDNA, one strand shown.
T1 sequence: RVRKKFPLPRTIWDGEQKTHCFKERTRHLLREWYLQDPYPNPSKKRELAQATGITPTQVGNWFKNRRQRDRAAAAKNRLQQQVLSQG

Sequence | binding signal
ATGATATG | 11.3 upbm affinity estimate (log intensity, higher = more binding, comparable within an allelic series)
GGCGGAAC | 8.85 upbm affinity estimate (log intensity, higher = more binding, comparable within an allelic series)
AATGATAC | 11.5 upbm affinity estimate (log intensity, higher = more binding, comparable within an allelic series)
GCGCGCCC | 8.73 upbm affinity estimate (log intensity, higher = more binding, comparable within an allelic series)
GCTTGGCC | 8.94 upbm affinity estimate (log intensity, higher = more binding, comparable within an allelic series)
CAAGGCCC | 8.9 upbm affinity estimate (log intensity, higher = more binding, comparable within an allelic series)

What follows are sequences tested against HOXA4 (Homo sapiens, UniProt Q00056 201-287, W262R) (assay: PBM; 200 nM protein, PBS). Settings: dsDNA, one strand shown.
Chain of HOXA4 (Q00056 201-287 W262R): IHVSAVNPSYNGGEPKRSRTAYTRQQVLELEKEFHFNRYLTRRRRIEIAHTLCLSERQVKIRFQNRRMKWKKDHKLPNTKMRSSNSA

Sequence | binding signal
CCCCCTGC | 9.55 upbm affinity estimate (log intensity, higher = more binding, comparable within an allelic series)
CGGAGGGA | 9.84 upbm affinity estimate (log intensity, higher = more binding, comparable within an allelic series)
GGGAGGAC | 9.79 upbm affinity estimate (log intensity, higher = more binding, comparable within an allelic series)
GCCAGGGC | 9.77 upbm affinity estimate (log intensity, higher = more binding, comparable within an allelic series)
CCAGGGCC | 9.65 upbm affinity estimate (log intensity, higher = more binding, comparable within an allelic series)
CCATTAAC | 10.6 upbm affinity estimate (log intensity, higher = more binding, comparable within an allelic series)
CCCTTCCG | 9.79 upbm affinity estimate (log intensity, higher = more binding, comparable within an allelic series)

Each sequence was assayed against HOXC9 (Homo sapiens, UniProt P31274 178-260, K195R) (assay: PBM; 200 nM protein, PBS). Settings: dsDNA, one strand shown.
Chain of HOXC9 (P31274 178-260 K195R): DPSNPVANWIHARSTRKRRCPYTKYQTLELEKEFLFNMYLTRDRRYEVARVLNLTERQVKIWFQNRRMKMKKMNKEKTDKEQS

Sequence | binding signal
CCGGGAGG | 9.54 upbm affinity estimate (log intensity, higher = more binding, comparable within an allelic series)
CCCCATGC | 9.5 upbm affinity estimate (log intensity, higher = more binding, comparable within an allelic series)
GGCACCAC | 9.65 upbm affinity estimate (log intensity, higher = more binding, comparable within an allelic series)
CGGAGGGA | 9.42 upbm affinity estimate (log intensity, higher = more binding, comparable within an allelic series)
ACGCATTA | 11.2 upbm affinity estimate (log intensity, higher = more binding, comparable within an allelic series)
GGGGTACC | 9.78 upbm affinity estimate (log intensity, higher = more binding, comparable within an allelic series)
GCCATTAA | 12.9 upbm affinity estimate (log intensity, higher = more binding, comparable within an allelic series)
CTGGGACC | 9.45 upbm affinity estimate (log intensity, higher = more binding, comparable within an allelic series)
CCGTCCGC | 9.35 upbm affinity estimate (log intensity, higher = more binding, comparable within an allelic series)
CGAGCGAC | 9.58 upbm affinity estimate (log intensity, higher = more binding, comparable within an allelic series)
CCCCTCCC | 9.65 upbm affinity estimate (log intensity, higher = more binding, comparable within an allelic series)
GCTTGGCC | 9.68 upbm affinity estimate (log intensity, higher = more binding, comparable within an allelic series)
CCCCTCGG | 9.54 upbm affinity estimate (log intensity, higher = more binding, comparable within an allelic series)
AGTTAATG | 12.5 upbm affinity estimate (log intensity, higher = more binding, comparable within an allelic series)
CGGGCACG | 9.61 upbm affinity estimate (log intensity, higher = more binding, comparable within an allelic series)
CCCCCTGA | 9.31 upbm affinity estimate (log intensity, higher = more binding, comparable within an allelic series)
CCATTAAC | 12.7 upbm affinity estimate (log intensity, higher = more binding, comparable within an allelic series)

Each sequence was assayed against T2, VENTX (Homo sapiens, UniProt O95231 78-163) (assay: PBM; 200 nM protein, PBS). Settings: dsDNA, one strand shown.
T2 sequence: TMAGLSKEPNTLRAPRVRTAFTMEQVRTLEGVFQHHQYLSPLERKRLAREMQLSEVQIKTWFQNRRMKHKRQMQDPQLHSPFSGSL

Sequence | binding signal
ATGATATG | 9.91 upbm affinity estimate (log intensity, higher = more binding, comparable within an allelic series)
AATGTATC | 10.1 upbm affinity estimate (log intensity, higher = more binding, comparable within an allelic series)
CCCCCTGC | 8.15 upbm affinity estimate (log intensity, higher = more binding, comparable within an allelic series)
GCCGCAGC | 8.11 upbm affinity estimate (log intensity, higher = more binding, comparable within an allelic series)
GGCGGAAC | 8.22 upbm affinity estimate (log intensity, higher = more binding, comparable within an allelic series)
CACGGGGG | 7.81 upbm affinity estimate (log intensity, higher = more binding, comparable within an allelic series)
AATGATAC | 10.2 upbm affinity estimate (log intensity, higher = more binding, comparable within an allelic series)
GCGCGCCC | 8.26 upbm affinity estimate (log intensity, higher = more binding, comparable within an allelic series)
CCGGGAGG | 7.94 upbm affinity estimate (log intensity, higher = more binding, comparable within an allelic series)
CCCCATGC | 8.26 upbm affinity estimate (log intensity, higher = more binding, comparable within an allelic series)
GGCACCAC | 8.1 upbm affinity estimate (log intensity, higher = more binding, comparable within an allelic series)
CGGAGGGA | 7.97 upbm affinity estimate (log intensity, higher = more binding, comparable within an allelic series)
AGAGGGGC | 8.3 upbm affinity estimate (log intensity, higher = more binding, comparable within an allelic series)
GGGGTACC | 8.11 upbm affinity estimate (log intensity, higher = more binding, comparable within an allelic series)
GCCATTAA | 12.3 upbm affinity estimate (log intensity, higher = more binding, comparable within an allelic series)
CTGGGACC | 8.05 upbm affinity estimate (log intensity, higher = more binding, comparable within an allelic series)
CCGTCCGC | 8.02 upbm affinity estimate (log intensity, higher = more binding, comparable within an allelic series)

Sequence | binding signal
CCCGGACG | 7.88 upbm affinity estimate (log intensity, higher = more binding, comparable within an allelic series)
CGAGCGAC | 7.84 upbm affinity estimate (log intensity, higher = more binding, comparable within an allelic series)
CCCCTCCC | 7.87 upbm affinity estimate (log intensity, higher = more binding, comparable within an allelic series)
GCTTGGCC | 7.97 upbm affinity estimate (log intensity, higher = more binding, comparable within an allelic series)
GGGAGGAC | 8.18 upbm affinity estimate (log intensity, higher = more binding, comparable within an allelic series)
CCCCTCGG | 7.93 upbm affinity estimate (log intensity, higher = more binding, comparable within an allelic series)
AAATCTAC | 9.65 upbm affinity estimate (log intensity, higher = more binding, comparable within an allelic series)
AGTTAATG | 12.4 upbm affinity estimate (log intensity, higher = more binding, comparable within an allelic series)
GCCAGGGC | 7.69 upbm affinity estimate (log intensity, higher = more binding, comparable within an allelic series)
CGGGCACG | 7.98 upbm affinity estimate (log intensity, higher = more binding, comparable within an allelic series)
GACCCAGC | 8.16 upbm affinity estimate (log intensity, higher = more binding, comparable within an allelic series)
CCAGGGCC | 8.27 upbm affinity estimate (log intensity, higher = more binding, comparable within an allelic series)
CCCCCTGA | 7.95 upbm affinity estimate (log intensity, higher = more binding, comparable within an allelic series)
CTCCCGAG | 8.1 upbm affinity estimate (log intensity, higher = more binding, comparable within an allelic series)
CCATTAAC | 12.6 upbm affinity estimate (log intensity, higher = more binding, comparable within an allelic series)
CCCTTCCG | 8.37 upbm affinity estimate (log intensity, higher = more binding, comparable within an allelic series)
CAAGGCCC | 7.78 upbm affinity estimate (log intensity, higher = more binding, comparable within an allelic series)

What follows are sequences tested against T3, SIX6 (Homo sapiens, UniProt O95475 114-200, L143V) (assay: PBM; 200 nM protein, PBS). Settings: dsDNA, one strand shown.
T3 sequence: T1 sequence with L30V, I54L

Sequence | binding signal
ATGATATG | 10.4 upbm affinity estimate (log intensity, higher = more binding, comparable within an allelic series)
GGCGGAAC | 8.81 upbm affinity estimate (log intensity, higher = more binding, comparable within an allelic series)
AATGATAC | 10.6 upbm affinity estimate (log intensity, higher = more binding, comparable within an allelic series)
GCGCGCCC | 8.71 upbm affinity estimate (log intensity, higher = more binding, comparable within an allelic series)
GCTTGGCC | 8.84 upbm affinity estimate (log intensity, higher = more binding, comparable within an allelic series)
CAAGGCCC | 8.85 upbm affinity estimate (log intensity, higher = more binding, comparable within an allelic series)

What follows are sequences tested against HOXA7 (Homo sapiens, UniProt P31268 116-202) (assay: PBM; 200 nM protein, PBS). Settings: dsDNA, one strand shown.
Chain of HOXA7 (P31268 116-202): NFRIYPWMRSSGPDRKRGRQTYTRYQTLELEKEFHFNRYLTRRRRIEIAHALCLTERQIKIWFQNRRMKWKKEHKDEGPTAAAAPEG

Sequence | binding signal
GCCATTAA | 11.9 upbm affinity estimate (log intensity, higher = more binding, comparable within an allelic series)
CCCGGACG | 8.42 upbm affinity estimate (log intensity, higher = more binding, comparable within an allelic series)
CCATTAAC | 11.5 upbm affinity estimate (log intensity, higher = more binding, comparable within an allelic series)

These sequences were tested against T4, SIX6 (Homo sapiens, UniProt O95475 114-200, H141N) (assay: PBM; 200 nM protein, PBS). Settings: dsDNA, one strand shown.
T4 sequence: T1 sequence with H28N, I54L

Sequence | binding signal
ATGATATG | 11.3 upbm affinity estimate (log intensity, higher = more binding, comparable within an allelic series)
GGCGGAAC | 8.78 upbm affinity estimate (log intensity, higher = more binding, comparable within an allelic series)
AATGATAC | 11.5 upbm affinity estimate (log intensity, higher = more binding, comparable within an allelic series)
GCGCGCCC | 8.79 upbm affinity estimate (log intensity, higher = more binding, comparable within an allelic series)
GCTTGGCC | 8.96 upbm affinity estimate (log intensity, higher = more binding, comparable within an allelic series)
